# A selection: hits, their analogues and other compounds. The true share with any hit is near 15%.
# 12-LOX inh = ALOX12 (human) lipoxygenase inhibition; P18054; purified 12hLO, xylenol orange hydroperoxide absorbance; Potency, µM (series often up to 108 µM), for the others: at the top dose activity change, negative = inhibition, hits mostly inhibitors; 1.1% of 580,000 active; AID 1671190
# Target sequence (P18054 whole entry, looked up): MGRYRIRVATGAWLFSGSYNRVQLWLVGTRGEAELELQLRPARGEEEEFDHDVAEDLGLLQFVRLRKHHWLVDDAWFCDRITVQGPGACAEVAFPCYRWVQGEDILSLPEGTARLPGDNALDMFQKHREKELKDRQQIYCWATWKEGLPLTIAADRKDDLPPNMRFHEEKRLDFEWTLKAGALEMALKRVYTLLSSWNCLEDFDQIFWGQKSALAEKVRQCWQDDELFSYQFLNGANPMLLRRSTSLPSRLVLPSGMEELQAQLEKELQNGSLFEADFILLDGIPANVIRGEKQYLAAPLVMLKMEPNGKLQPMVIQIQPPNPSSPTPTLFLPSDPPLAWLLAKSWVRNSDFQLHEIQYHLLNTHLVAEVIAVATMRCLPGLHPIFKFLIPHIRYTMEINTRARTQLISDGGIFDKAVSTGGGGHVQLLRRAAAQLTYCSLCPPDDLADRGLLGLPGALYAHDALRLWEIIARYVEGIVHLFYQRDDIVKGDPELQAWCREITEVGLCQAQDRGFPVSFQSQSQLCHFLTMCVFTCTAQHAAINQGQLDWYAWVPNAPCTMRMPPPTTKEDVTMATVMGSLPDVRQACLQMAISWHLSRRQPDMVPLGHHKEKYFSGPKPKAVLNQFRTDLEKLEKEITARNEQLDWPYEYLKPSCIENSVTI
#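 Hydroperoxide product was detected by ferrous iron/xylenol orange as the 573 to 405 nm absorbance ratio. Arachidonic acid at 40 uM (final) was turned over for 30 min at room temperature by 150 nM human 12hLO, pH 7.0 Hepes buffer, after 15 min compound preincubation.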
# RORgamma inh = ROR gamma (mouse) transcription inhibition | P51450 | 5.4% of 310,000 active | Drosophila S2 Gal4-RORgamma UAS-luciferase reporter, 20 h | Potency, µM (series often up to 53.6 µM), for inactives: top-dose activity change, negative = inhibition, actives largely listed as inhibitors; note: nearly all actives have a fitted effect of over 60% in size
#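 Drosophila Schneider cells stably carrying a metallothionein-driven Gal4 DBD–ROR gamma fusion and a UAS-Photinus luciferase reporter were exposed to compound for 1 hr, then induced with copper sulfate (700 uM final) for 20 hr at ambient temperature before luminescence reading.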
# DT40 TDP1 CPT = growth inhibition of DT40 Tdp1-/-;hTDP1 cells with camptothecin (screen for TDP1 inhibitors); chicken DT40 Tdp1-/-;hTDP1 cells + 20 nM CPT, ATP luminescence, 48 h; Potency, µM (titrated, usually from 46.2 µM), for the others: top-dose activity change, negative = growth inhibition, most hits filed as inhibitors; 12% of 420,000 active; AID 686979; note: nearly all actives have a fitted effect of over 55% in size
#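 Chicken DT40 Tdp1-/- cells complemented with human TDP1, 400 cells/well, exposed to compounds plus 20 nM camptothecin for at least 48 h at 37 C; viability read as ATP content by CellTiter-Glo luminescence.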
# Gal4-VP16 FLuc = inhibits Gal4-VP16 luciferase reporter, ROR gamma counter-screen; Potency, µM (titrated, usually from 53.6 µM), inactives show at the highest dose activity, negative = inhibition, usual class: inhibitors; 3.5% of 310,000 active; Drosophila S2 Gal4-VP16 UAS-luciferase, luminescence, 20 h;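 note: Gal4-VP16 expression switched on by copper sulfate through the metallothionein promoter; nearly all actives have a fitted effect of over 50% in size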
# DT40 TDP1 no CPT = qHTS for Inhibitors of human tyrosyl-DNA phosphodiesterase 1 (TDP1): qHTS in cells in absence of CPT. DT40 Tdp1-/- hTDP1 cells, no CPT, ATP luminescence, 48 h. Potency, µM (top dose mostly 46.2 µM), inactives show at the top dose activity change, negative = growth inhibition, hits mostly inhibitors. 15% of 420,000 active; note: nearly all actives have a fitted effect of over 55% in size
#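 DT40 Tdp1-/-;hTDP1 cells, no CPT (DMSO vehicle only), 400 cells/well; compounds pin-transferred; ≥48 hr, 37 °C; CellTiter-Glo 30 min RT dark, luminescence read.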
# ELG1 repair inh = ELG1-dependent DNA repair inhibition; 2.3% of 330,000 active; Potency, µM (highest dose often 46.1 µM), without a hit: at the top dose activity change, negative = inhibition, actives largely listed as inhibitors; HEK293T ELG1-luciferase reporter, luminescence, 16 h; DNA damage induced by 5-fluorouridine; note: nearly all actives have a fitted effect of over 55% in size
#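 Luminescence from the luciferase reporter, measured 30 min after ONE-Glo reagent at room temperature, was the read-out. Beforehand, 2,000 cells per well were exposed for 16 hr at 37 °C to 5-fluorouridine together with compound or vehicle.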
# * = called active by the depositor; ? = inconclusive; nt = no result given; [ ] = another dose, or the depositor's remark. Calls come from the whole dose curve; as a rule, active = well fitted curve in the direction sought with a large enough effect; inconclusive = small, poorly fitted or top-dose-only effect, or another doubt; inactive = no such curve, though single readings can be large; an effect the other way counts as inactive or inconclusive. % is set by controls: 0 for no effect and ±100 for the full control effect; potency is the fitted concentration of half-maximal effect.
SMILES,12-LOX inh,RORgamma inh,DT40 TDP1 CPT,Gal4-VP16 FLuc,DT40 TDP1 no CPT,ELG1 repair inh
Cc1c(CCC(=O)N2CCC(C(=O)O)CC2)c(=O)oc2cc3oc4c(c3cc12)CCCC4,-7%,?,?,?,15µM*,24%
COc1ccc(C)cc1NC(=O)C1CCC(CNc2c(N3CCOCC3)c(=O)c2=O)CC1 (configuration not stated),5%[57.4 µM],-32%,-4%,0%,0%,?
Cc1[nH]c2c(F)cccc2c1CC(=O)N1CCCC2(CC1)CN(C)C(=O)O2 (configuration not stated),1%,nt,nt,nt,nt,nt
CSc1nnc(-c2cccc(NC(=O)c3ccccc3)c2)n1C,0%,-7%,-4%,-6%,-27%,?
NC(=O)c1ccc(CC2CCN(C(=O)c3cnccn3)CC2)cc1,23%,nt,nt,nt,nt,nt
O=C(NCc1ccco1)c1ccc(C(=O)NCc2ccco2)s1,0%,14%,?,12%,26µM*,-10%
CCOc1ccc(CC(=O)N2CCC(Cc3nc(-c4ccc(OC)cc4)no3)CC2)cc1OCC,-20%,nt,nt,nt,nt,nt
Cc1c(C(=O)N2CCN(c3ccc(F)cc3)CC2)sc2ncnc(N3CCN(c4ccccn4)CC3)c12,10%,44%,18µM*,-23%,15µM*,6.5µM*
COc1ccc(-c2c(-c3ccc(OCC(=O)NN)cc3O)n[nH]c2C)cc1OC,12%,-27%,5%,2%,-10%,?
Cc1cccc(OCC(=O)Nc2ccc3c(c2)OCO3)c1C,?,?,-29%,-7%,?,1%
Clc1ccc(C[n+]2csc3ccccc32)cc1,?,?,0.41µM*,?,0.52µM*,?
COc1cc(NC(=S)NCc2cccnc2)cc(OC)c1OC,-1%,11%,-3%,-2%,0%,7%
Cc1noc(C)c1S(=O)(=O)N1CCC(C(=O)N2CCN(c3cccc(C(F)(F)F)c3)CC2)CC1,-13%,nt,5.2µM*,nt,3.3µM*,nt
CCOc1ccc(Nc2ncnc3ccc([N+](=O)[O-])cc23)cc1,-1%,32%,?,-20%,6.5µM*,9.2µM*
CCCN1C(=S)c2ccccc2C1c1ccccc1 (configuration not stated),-27%,10µM*,26%,-1%,-20%,?
CC(=O)Oc1ccc(C(c2ccc(OC(C)=O)cc2)c2ccccn2)cc1,13%,-2%,?,-3%,15µM*,-9%
CC(NC(=O)c1ccccc1NC(=O)CN1CCc2ccccc2C1)c1ccccc1 (configuration not stated),13%,26%,-17%,-18%,?,13µM*
COc1cc2nc(NCCCN3CCN(C)CC3)n3nc(-c4ccccc4)nc3c2cc1OC,0%,1%,?,5%,?,-27%
CCOc1ccccc1N1CCN(CC(=O)Nc2ccccc2C(=O)NC2CC2)CC1,?,nt,21µM*,nt,16µM*,?
CCCCNC1C(CC)C(CCC)C(C#N)(C#N)C1(C#N)C#N (configuration not stated),nt,?,13µM*,?,8.2µM*,?
O=C(Cc1ccc([N+](=O)[O-])cc1)Nc1ccc2oc(C3CC3)nc2c1,0%,nt,nt,nt,nt,nt
Nc1cccc(C(=O)/C=C/c2ccc(F)cc2)c1,-12%,nt,nt,nt,nt,nt
Cc1noc(C)c1CSc1nnnn1-c1ccc(Cl)cc1,2%,-1%,?,1%,15µM*,-15%
Cc1ccc(SCCc2cc[n+](CC(=O)c3ccccc3)cc2)cc1,21%,-32%,16µM*,10%,16µM*,?
O=C(On1c(-c2ccccc2)nc2ccccc2c1=O)c1ccco1,?,11µM*,23µM*,?,23µM*,nt
SMILES,12-LOX inh,RORgamma inh,DT40 TDP1 CPT,Gal4-VP16 FLuc,DT40 TDP1 no CPT,ELG1 repair inh
COc1ccccc1NC(=O)C1CCCN(c2ccc3nncn3n2)C1 (configuration not stated),-17%,nt,nt,nt,nt,nt
CCn1cc(CNC(=O)c2cc(-c3cc(OC)ccc3OC)nc3ccccc23)c(C)n1,-16%,31%,?,-8%,23µM*,?
CC(C)CCCC1CN(C(=O)c2c(O)cccc2O)CCO1 (configuration not stated),31%,nt,nt,nt,nt,nt
Cc1[nH]n2c(=O)cc(-c3ccc([N+](=O)[O-])cc3)nc2c1-c1ccccc1,?,nt,12µM*,nt,7.3µM*,nt
O=C(Nc1ccccc1N1CCOCC1)c1ccc2ccccc2c1,-1%,-20%,-18%,4%,?,-1%
O=C(CC1C[C@H](C(=O)N2CCOCC2)[C@@]2(CCC3CCCC3)c3[nH]c4ccccc4c3CCN2C1=O)NCCCn1ccnc1 (some centres not stated),-9%,nt,?,nt,?,2%
C=CCOc1c(CNc2cccc(C(=O)O)c2)cccc1OC,-18%,10µM*,-6%,?,-21%,?
Cc1cc(C)nc(SCNC(=O)c2ccccc2)n1,8%,2.8µM*,-1%,4µM*,20%,13%
COc1cc(N/N=C/c2ccccc2O)ncn1,?,7.1µM*,1.6µM*,7.1µM*,1.5µM*,?
Cc1cccc(-n2nc(-c3c(C)nc4scc(CC(=O)NCc5ccccc5)n4c3=O)cc2C)c1,-1%,nt,nt,nt,nt,nt
COc1ccc(-n2nnnc2-c2ccccc2)cc1,18%,1%,3.7µM*,6%,2.9µM*,?
CCCn1c(C(CO)Nc2nc(-c3cccc(Br)c3)cs2)nc2ccccc21 (configuration not stated),?,13µM*,?,?,?,11%
O=C(CCCc1ccccc1)c1ccccc1,-12%,9%,-4%,-13%,11%,?

# Screens as filed in PubChem.
